# Results: PubChem BioAssay (NCI)
# This is part of a sample that, as a whole, favours compounds with a hit. Of some 83,000 tested, about 20% had one in any assay.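 96-well plates, one dose, 48 hours. Percent growth reported; active if below 10.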 Values without a mark were called inactive. The source made the active and inactive calls.
# Assays:
# Assay in all cases: NCI-60 one-dose screen, 48 h (100 = growth as untreated, 0 = no growth, -100 = all killed)
# Details in all cases: 10 µM unless noted
# EKVX NSCLC = system: EKVX NSCLC
# SN12C renal = system: SN12C renal
# UO-31 renal = system: UO-31 renal
# TK-10 renal = system: TK-10 renal
# ACHN renal = system: ACHN renal
# CAKI-1 renal = system: CAKI-1 renal
# A498 renal = system: A498 renal
# CCRF-CEM leukemia = system: CCRF-CEM leukemia
# MOLT-4 leukemia = system: MOLT-4 leukemia
# SR leukemia = system: SR leukemia
SMILES,growth (EKVX NSCLC),growth (SN12C renal),growth (UO-31 renal),growth (TK-10 renal),growth (ACHN renal),growth (CAKI-1 renal),growth (A498 renal),growth (CCRF-CEM leukemia),growth (MOLT-4 leukemia),growth (SR leukemia)
CC(=O)Oc1ccccc1C(=O)Nc1cc(C(C)C)ccc1C,10.5%,8.31% (active),-0.422% (active),21%,10.1%,6.69% (active),-29.4% (active),14.6%,4.63% (active),-28.1% (active)
O=c1[nH]c2ccc(Cl)cc2cc1CSc1ccccc1Nc1nccc(-c2ccc(Cl)cc2)n1,80.5%,87.1%,81.2%,128%,95.7%,82.5%,88.1%,90.6%,60.9%,77.2%
Cn1cc(-c2cc(N)n3nc(-c4cn(C)c5ccc(Br)cc45)cc3n2)c2cc(Br)ccc21,90.7%,90.3%,81.8%,133%,92.2%,79%,102%,22.8%,48.9%,-13.5% (active)
O=C1C2=C(C(=O)c3c(O)cccc31)C(c1ccco1)c1sc(=O)[nH]c1S2 (stereo not given),83.4%,-73.6% (active),25.1%,146%,39.6%,70.4%,17.1%,13%,0.849% (active),15.8%
COc1ccccc1/C=C/C=N/NC1=NC2C(S1)N(C)C(=O)N2C (stereo not given),40.1%,39.1%,49%,76.3%,46.3%,30.6%,-18.2% (active),15.3%,21%,13.2%
CC(C)(C)Nc1nc2c(OCCc3ccccc3)cccn2c1-c1ccccc1Cl,6.5% (active),0.779% (active),-14% (active),10.6%,4.1% (active),-6.8% (active),-23% (active),1.24% (active),-21.5% (active),-14.6% (active)
CCCSc1nc(Nc2ccc(/C(C)=N\NC(N)=S)cc2)c(C#N)c(-c2ccc(OC)cc2)n1,74.8%,33.5%,28.3%,33.4%,47.2%,-7.3% (active),101%,89.2%,80.4%,74.2%
CC(C)(C)Nc1nc2c(OCCc3ccccc3)cccn2c1-c1ccc(Cl)cc1,5.46% (active),10.3%,0.0667% (active),20.8%,8.77% (active),29.3%,56%,6.47% (active),4.83% (active),1.41% (active)
Cc1[nH]nc2ncc(C#Cc3cncc(C(=O)Nc4ccc(CN5CCN(C)CC5)c(C(F)(F)F)c4)c3)cc12,54.9%,7.71% (active),-6.87% (active),27.8%,4.36% (active),-27.9% (active),-17.7% (active),20.9%,20.4%,19.6%
COC1CCN(Cc2ccc3c(NNC(=O)c4cnccn4)nc4cc(F)ccc4n23)C1 (stereo not given),29.9%,24.1%,18.6%,40.8%,14.1%,16.8%,30.6%,1.87% (active),8.05% (active),1.51% (active)
Cc1c(NC(=O)CSc2nc3sc4c(c3c(=O)n2-c2ccc(Cl)cc2)CCCC4)c(=O)n(-c2ccccc2)n1C,97.3%,88.9%,72.8%,109%,90.8%,65.1%,62.6%,98.2%,71.3%,86.1%
Cc1ccccc1NC(=O)/C=C/c1ccc(OCCOc2ccc3c(C)cc(=O)oc3c2)cc1,107%,91.5%,99.6%,132%,89.4%,95.1%,81.3%,95.7%,93.2%,61.3%
COc1ccc(Cc2nn(CC(=O)N/N=C/c3ccc(Cl)cc3)c(=O)c3c(C)noc23)cc1,88.8%,66%,84.9%,95.5%,72.7%,80.8%,90.5%,74.8%,89.7%,53.9%
C/C(=N/NC(N)=S)c1ccc(Nc2nc(SCC(C)C)nc(-c3ccc(F)cc3)c2C#N)cc1,-0.0417% (active),12.7%,0.28% (active),8.09% (active),12.5%,-9.45% (active),15.9%,51.7%,44.4%,42.8%
CN1C(=O)N(c2ccccc2)C2N=C(N/N=C/c3ccccc3)SC21 (stereo not given),53.4%,38.5%,47.4%,61.7%,49.1%,41.9%,-18.8% (active),17.1%,25.5%,13.6%
COc1cc(-c2nc3ccc(-c4nnc(SCC(=O)Nc5ccc(C(=O)/C=C/c6ccc(Cl)cc6)cc5)o4)cc3[nH]2)cc(OC)c1OC,99.5%,90.4%,84%,120%,96.8%,97.2%,83.2%,81.6%,79.5%,60.4%
CC(C)(C)OC(=O)N1C(=O)c2c(c3c4ccccc4[nH]c3c3ccc4ccccc4c23)C1=O,67.7%,52.6%,40.4%,36.8%,34.5%,26%,-2.67% (active),44.4%,38.2%,23%
COc1ccc(-c2nc3ccc(-c4nnc(SCC(=O)Nc5ccc(C(C)=O)cc5)o4)cc3[nH]2)cc1,99.2%,113%,94.1%,116%,102%,101%,110%,100%,87.8%,89.5%
O=C(Nc1nc2ccc(O)cc2s1)c1cccc(C(F)(F)F)c1,55.6%,68.9%,33.4%,80.8%,53%,53%,78.9%,31%,34.6%,75.7%
Cc1c(Nc2nnc(SCC(=O)Nc3sc4c(c3C#N)CCCC4)s2)c(=O)n(-c2ccccc2)n1C,97.4%,106%,97.3%,135%,100%,110%,109%,99.4%,92.7%,98.5%
CN1CCN(Cc2ccc(NC(=O)c3cncc(C#Cc4cnc5[nH]ncc5c4)c3)cc2C(F)(F)F)CC1,55.4%,14.4%,2.97% (active),49.7%,8.5% (active),-13.2% (active),-5.79% (active),20.1%,16.9%,10.6%
Cn1c(SCC(=O)c2cccs2)nc2ccccc2c1=O,73.1%,91.8%,84.5%,177%,91.7%,82.1%,63.9%,80.3%,87%,90.4%
COc1ccc(C(=O)c2cc(C(=O)/C=C/c3c(Cl)cccc3Cl)c3cc(C)ccn23)cc1,92.1%,94.2%,96.6%,119%,101%,89.9%,86.4%,99.8%,96.4%,97%
Fc1ccc(-c2cc3nc(C(Cl)Cl)nc(-c4ccccc4)n3n2)cc1,1.49% (active),52%,3.9% (active),-23.9% (active),-27.2% (active),-17.5% (active),-59.9% (active),55.7%,23.6%,3.78% (active)
